Bioassay records deposited in PubChem BioAssay by Sanford-Burnham Center for Chemical Genomics.
CYP2C9 act: increases human cytochrome P450 2C9 activity; hit rate 1.4% among 96,000; P11712; activation factor at 5 µM; recombinant CYP2C9, luciferin-H conversion, luminescence; stronger effect = higher value; factor 1 = untreated enzyme, 0 = blocked; AID 1024;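 active = activation factor of 2 or more for CYP2C9 at a 5 µM dose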;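 note: 0 = sulfaphenazole-blocked wells and 1 = vehicle-only wells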
Target sequence (P11712 whole entry, looked up): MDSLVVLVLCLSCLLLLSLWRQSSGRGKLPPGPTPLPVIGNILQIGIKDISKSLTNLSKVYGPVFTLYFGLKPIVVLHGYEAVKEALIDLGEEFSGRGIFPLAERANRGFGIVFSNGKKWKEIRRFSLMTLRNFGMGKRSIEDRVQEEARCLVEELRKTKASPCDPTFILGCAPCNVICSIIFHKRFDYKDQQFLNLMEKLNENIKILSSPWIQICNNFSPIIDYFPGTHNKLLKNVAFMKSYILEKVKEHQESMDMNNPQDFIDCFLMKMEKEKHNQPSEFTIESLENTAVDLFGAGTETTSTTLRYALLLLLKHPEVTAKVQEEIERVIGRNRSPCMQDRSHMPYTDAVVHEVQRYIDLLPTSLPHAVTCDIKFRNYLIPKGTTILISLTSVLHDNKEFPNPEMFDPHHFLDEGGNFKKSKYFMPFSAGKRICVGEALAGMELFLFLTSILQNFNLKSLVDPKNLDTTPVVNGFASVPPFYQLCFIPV
CYP2C9 inh: inhibitors of human CYP2C9; P11712; CYP2C9 Supersomes, luciferin-H conversion, luminescence; inhibition, % at 5 µM; hit rate 20% among 96,000;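 active = blocking of liver enzyme CYP2C9 beyond about 50% at 5 µM, limit read from the data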
CYP2C19 inh: blocks human cytochrome P450 2C19 | hit rate 21% among 96,000 | CYP2C19 Supersomes, luciferin-H EGE luminescence, 30 min | inhibition, % at 5 µM | P33261;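 active = CYP2C19 inhibition above a set limit at 5 µM in the primary screen, cut at about 50% in these data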;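 note: plate controls were negative control wells for no effect and 2.5 mM tranylcypromine positive control for full effect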
CYP2C19 activ: increases human CYP2C19 enzyme activity | 96,000 tested, under 10 active | recombinant CYP2C19, luciferin-H EGE luminescence; stronger effect = higher value; 0 = fully inhibited enzyme, 1 = untreated enzyme | P33261 | activation factor at 5 µM;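 active = activation factor of at least 2 at 5 µM in the primary screen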;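 note: 0 = wells with 2.5 mM tranylcypromine and 1 = vehicle-only wells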
The depositor's hits bear a star. Shown are actives, neighbours in structure and some others; about 31% of the full set was active somewhere.

SMILES	CYP2C9 act	CYP2C9 inh	CYP2C19 inh	CYP2C19 activ
CCOc1ccc(S(=O)(=O)N2c3ccccc3CC2C)cc1 (stereo not drawn)	0.1	93.9*	52.3*	0.5
COc1ccc(N2C(=O)NC3CC2(C)Oc2ccc(Br)cc23)cc1OC (stereo not drawn)	0.3	74.1*	49.7	0.5
NC(=O)C(c1ccccc1)C1CCCC1 (stereo not drawn)	1.1	-5.8	16.5	0.8
O=C(COC(=O)CCCNC(=O)c1ccc(Cl)cc1)NCc1ccccc1Cl	0.3	70.0*	55.6*	0.4
Cc1cc(C)n(C(=O)CSc2nnc(SCC(=O)n3nc(C)cc3C)s2)n1	1.1	-14.8	-19.7	1.2
O=C(NC(C(=O)c1ccccc1)n1ccc(=O)[nH]c1=O)c1ccccc1 (stereo not drawn)	1.1	-5.9	-7.1	1.1
Cc1ccc(CNC(=O)C23CN(Cc4ccccc4)CC2C(c2ccc([N+](=O)[O-])cc2)=NO3)o1 (stereo not drawn)	0.5	53.8*	35.0	0.7
O=C(O)CCc1nnc2n(Cc3ccc(F)cc3)c(=O)c3ccccc3n12	1	-0.9	-2.0	1
CCOC(=O)c1nnn(-c2nonc2N)c1CNc1ccccc1	0.5	53.3*	7.3	0.9
Cc1ccc(C(=O)Nc2ccon2)cc1S(=O)(=O)N1CCCCCC1	0.8	19.7	87.5*	0.1
COc1ccc(CCC(=O)N2c3ccccc3CC2C)cc1 (stereo not drawn)	0.4	56.8*	96.3*	0
CCN(CC)C(=O)CSc1ncnc2sc(-c3ccccc3)cc12	0.1	92.9*	96.6*	0
O=S(=O)(Nc1cccc2c1ccc1cccn12)c1cccs1	0.4	58.9*	30.3	0.7
O=C1N=C(N2CCOCC2)S/C1=C/c1cccs1	1.1	-7.2	9.2	0.9
CC(=O)n1cc(C(C[N+](=O)[O-])SCCN)c2ccccc21 (stereo not drawn)	0.6	43.8	28.8	0.7
CCN(CC)S(=O)(=O)c1ccc(C(=O)N2CCCCC2)cc1	0.3	70.3*	17.8	0.8
Cc1cc(C(=O)N2CCN(c3ncccn3)CC2)c2cc(F)ccc2n1	0.7	30.7	32.0	0.7
O=C(Oc1ccccc1)c1cccc(N2C(=O)CCC2=O)c1	0.5	50.7*	65.7*	0.3
COc1ccccc1N1CCN(CC(=O)Nc2ccc(C)c(F)c2)CC1	0.9	14.6	15.5	0.8
CCOC(=O)c1c(NC(=O)c2ccco2)n(C2CCCCC2)c2nc3ccccc3nc12	0.5	54.8*	-3.2	1
CCOc1ccc(N(CC(=O)NC2CCCC2)C(=O)CCC(=O)Nc2ccccn2)cc1	0.9	11.1	29.2	0.7
Clc1cccc(Cl)c1/C=C/c1nc2ccccc2[nH]1	0.2	84.3*	32.0	0.7
Cc1ccc(-n2c(SCC(=O)OC(C)C)nnc2-c2ccccn2)cc1	1	-2.2	50.6*	0.5
Cc1cc(C(=O)CSc2nnnn2C)c(C)n1-c1ccc2c(c1)OCCO2	0.4	60.5*	51.6*	0.5
Cc1cc(C)c(C)c(OCC(=O)NCc2nc(-c3ccccc3)no2)c1	1.1	-11.5	-4.2	1
SMILES	CYP2C9 act	CYP2C9 inh	CYP2C19 inh	CYP2C19 activ
CC(C)N(C(=O)C(=O)c1cccn1-c1ccccc1C#N)C(C)C	0.7	27.2	54.2*	0.5
COc1cccc(CNS(=O)(=O)c2cn(C)cn2)c1	0.9	5.0	18.1	0.8
O=C(OCC(=O)N1CCN(C(=O)c2ccco2)CC1)c1cc(=O)c2ccccc2o1	1	4.6	-4.8	1
CCCCc1ccc(-c2nc(NC(=O)C3C4CCC(O4)C3C(=O)O)sc2C)cc1 (stereo not drawn)	1.1	-8.3	5.7	0.9
CC(C)CN1C(=O)C(=O)N(CC(=O)NCc2ccc3c(c2)OCO3)C1=O	0.8	16.7	48.9	0.5
CCC(C(=O)N1CCc2ccccc2C1)n1nc(C)n2c(cc3occc32)c1=O (stereo not drawn)	0.3	69.1*	67.5*	0.3
Cn1c(=O)c2c(nc(NCc3ccco3)n2C)n(C)c1=O	0.9	7.6	7.0	0.9
CCc1nnc(NC(=O)C(=O)NCCOC(=O)c2ccccc2)s1	0.7	34.6	21.9	0.8
Cc1cc(C)nc(NC(=O)CN2C(=O)c3ccccc3C2=O)n1	1.2	-22.7	-6.4	1.1
CC(=O)N1CCCc2cc(S(=O)(=O)Nc3ccc4c(c3)OCO4)ccc21	0.1	86.8*	98.6*	0
CO/N=C/NC(=O)c1c(OC)ccnc1Oc1ccc(F)cc1	1	-1.3	4.1	1
O=C(NC1c2ccccc2-c2ccccc21)N1CCCCC1	1	3.7	26.8	0.7
